The values that follow come from PubChem BioAssay.

Assay [1] can be described thus: E. coli DRC41 culture turbidity changes, primary screen, E. coli filamentation inducer project, strain DRC41, OD650, 48 h (AID 1152).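 Further: E. coli MC1000 strain DRC41 lacking acrAB efflux pump and sulA.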 Conditions: E. coli DRC41 (acrAB sulA), higher = more signal, called active from +8 up or from −8 down.
A short description of assay [2]: small-molecule binders of probe aLefty1, primary screen, biochemical, small-molecule microarray, 635/667 nm fluorescence (AID 1153).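 Further: score merges spot fluorescence with signal-to-noise ratio from the scanned slide images.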 To be noted: higher = more signal.
A short description of assay [3]: PSAC antagonists in infected red cells, primary screen, cell-based, P. falciparum Indochina, OD700, 1 h (AID 1154). To be noted: P. falciparum Indochina infected RBC osmotic lysis, higher = more signal, called active from +8 up or from −8 down.
Assay [4] in a line: PSAC antagonists in infected red cells, primary screen, cell-based, P. falciparum Indochina, OD700, 2 h (AID 1155).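 Further: lysis reports solute entry through the parasite surface anion channel PSAC; channel blockers reduce lysis of infected cells.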 Conditions: P. falciparum Indochina infected erythrocytes, osmotic lysis OD700; higher = more signal, called active from +8 up or from −8 down.
The nature of assay [5]: osmotic lysis modulators in infected erythrocytes, primary screen, PSAC antagonist project, cell-based, P. falciparum Indochina, OD700, 3 h (AID 1156). Conditions: higher = more signal, called active from +8 up or from −8 down.
A short description of assay [6]: PSAC antagonists in infected red cells, primary screen, cell-based, P. falciparum Indochina, OD700, 18 h (AID 1157). To be noted: P. falciparum Indochina infected erythrocytes, osmotic lysis OD700, 18 h; higher = more signal, called active from +8 up or from −8 down.
A short description of assay [7]: modulators of S6 phosphorylation in cells, primary screen, cell-based, A549, cytoblot, luminescence, serum-stimulated (AID 1158).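 Further: serum-stimulated A549 lung adenocarcinoma cells; signal is phosphorylated S6 detected by cytoblot immunostaining with HRP secondary.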 Conditions: A549 phospho-S6 cytoblot, 5 h, higher = more signal.
For assay [8], the target named is NADPH oxidase 2 (Homo sapiens) (UniProt P04839). Nature of the assay: NOX2-dependent H2O2 signal modulators, primary screen, NOX inhibitor project, cell-based, HEK293-NOX2, PMA-stimulated, Amplex Red fluorescence (AID 1159). Further: test concentration not given here. To be noted: 45 min, higher = more signal, called active from +8 up or from −8 down.
Assay [9] concerns the target NADPH oxidase 4 (Homo sapiens) (UniProt Q9NPH5). Kind of assay: NOX4-dependent H2O2 signal modulators, primary screen, NOX inhibitor project, cell-based, HEK293-NOX4, tetracycline-induced, Amplex Red fluorescence (AID 1160). To be noted: 45 min, higher = more signal, called active from +8 up or from −8 down.
Assay [10] addresses NADPH oxidase 5 (Homo sapiens) (UniProt Q96PH1). Nature of the assay: NOX5-dependent H2O2 signal modulators, primary screen, NOX inhibitor project, cell-based, HEK293-NOX5, Amplex Red fluorescence (AID 1161). To be noted: HEK293-NOX5, ionomycin, 45 min, higher = more signal.
Assay [11] in a line: A549 cell viability effects, profiling panel, calcein-AM fluorescence, 48 h, basal (AID 1162). Further: test concentration not given here. Conditions: higher = more signal.
Assay [12] in a line: adipocyte viability effects, profiling panel, cell-based, 3T3-L1 adipocytes, calcein-AM fluorescence, 48 h, basal (AID 1163). Further: test concentration not given here. To be noted: 3T3-L1 adipocytes viability, higher = more signal.
A short description of assay [13]: HepG2 cell viability effects, profiling panel, calcein-AM fluorescence, 48 h, basal (AID 1164). Further: test concentration not given here. To be noted: higher = more signal.
Assay [14] is described as follows: MM1S cell viability effects, profiling panel, calcein-AM fluorescence, 48 h, basal (AID 1165).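 Further: viability of MM1S multiple myeloma cells under basal unstimulated conditions; test concentration not given here.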 To be noted: higher = more signal.
A short description of assay [15]: basal RPMI8226 viability, no added stimulus, profiling panel, cell-based, calcein-AM fluorescence, 48 h, PK04 Diversity Set (AID 1166).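 Further: cells grown under basal conditions without added stimulus; test concentration not given here.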 Conditions: RPMI8226 myeloma viability, higher = more signal.
A short description of assay [16]: basal HepG2 mitochondrial membrane potential changes, profiling panel, cell-based, JC-1 fluorescence, 24 h, 100 nL compound (AID 1167). Further: test concentration not given here. To be noted: higher = more signal.
Assay [17] in a line: basal 3T3-L1 adipocyte mitochondrial potential changes, profiling panel, cell-based, JC-1 fluorescence, 3T3-L1 adipocytes, 24 h, 100 nL compound (AID 1168). Further: test concentration not given here. Conditions: JC-1 mitochondrial fluorescence, higher = more signal, called active from +8 up or from −8 down.
Assay [18] in a line: basal RPMI8226 mitochondrial membrane potential changes, profiling panel, cell-based, JC-1 fluorescence, 24 h, 100 nL compound (AID 1169). Further: test concentration not given here. Conditions: RPMI8226 myeloma, JC-1 mitochondrial potential fluorescence, higher = more signal.
Assay [19] can be described thus: basal MM1S mitochondrial membrane potential changes, profiling panel, cell-based, JC-1 fluorescence, 24 h, 100 nL compound (AID 1170). Further: test concentration not given here. To be noted: higher = more signal.
The nature of assay [20]: A549 lung cancer cell viability effects, profiling panel, resazurin fluorescence, 24 h, PK04 Diversity Set (AID 1171). Further: test concentration not given here. To be noted: higher = more signal, called active from +8 up or from −8 down. Background: Alamar Blue is a resazurin reagent that responds to reducing activity.

Active and inactive are the calls of the source.

Sequence of NADPH oxidase 4 (Homo sapiens) (Q9NPH5 whole entry, looked up): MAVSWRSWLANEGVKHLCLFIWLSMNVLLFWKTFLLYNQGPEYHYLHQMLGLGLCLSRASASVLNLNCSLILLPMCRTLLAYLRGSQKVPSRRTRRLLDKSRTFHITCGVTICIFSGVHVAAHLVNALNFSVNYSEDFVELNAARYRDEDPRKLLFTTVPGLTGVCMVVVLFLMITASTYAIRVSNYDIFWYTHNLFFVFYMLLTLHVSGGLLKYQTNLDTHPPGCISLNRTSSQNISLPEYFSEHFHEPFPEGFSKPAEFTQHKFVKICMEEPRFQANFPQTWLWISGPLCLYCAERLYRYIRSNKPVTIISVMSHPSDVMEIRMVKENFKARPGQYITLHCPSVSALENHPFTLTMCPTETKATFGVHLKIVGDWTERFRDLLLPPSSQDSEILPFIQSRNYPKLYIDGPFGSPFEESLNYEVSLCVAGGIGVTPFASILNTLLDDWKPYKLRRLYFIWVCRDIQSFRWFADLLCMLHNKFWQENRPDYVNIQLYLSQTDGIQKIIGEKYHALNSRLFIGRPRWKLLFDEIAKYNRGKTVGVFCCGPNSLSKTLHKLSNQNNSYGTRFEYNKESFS
Sequence of NADPH oxidase 2 (Homo sapiens) (P04839 whole entry, looked up): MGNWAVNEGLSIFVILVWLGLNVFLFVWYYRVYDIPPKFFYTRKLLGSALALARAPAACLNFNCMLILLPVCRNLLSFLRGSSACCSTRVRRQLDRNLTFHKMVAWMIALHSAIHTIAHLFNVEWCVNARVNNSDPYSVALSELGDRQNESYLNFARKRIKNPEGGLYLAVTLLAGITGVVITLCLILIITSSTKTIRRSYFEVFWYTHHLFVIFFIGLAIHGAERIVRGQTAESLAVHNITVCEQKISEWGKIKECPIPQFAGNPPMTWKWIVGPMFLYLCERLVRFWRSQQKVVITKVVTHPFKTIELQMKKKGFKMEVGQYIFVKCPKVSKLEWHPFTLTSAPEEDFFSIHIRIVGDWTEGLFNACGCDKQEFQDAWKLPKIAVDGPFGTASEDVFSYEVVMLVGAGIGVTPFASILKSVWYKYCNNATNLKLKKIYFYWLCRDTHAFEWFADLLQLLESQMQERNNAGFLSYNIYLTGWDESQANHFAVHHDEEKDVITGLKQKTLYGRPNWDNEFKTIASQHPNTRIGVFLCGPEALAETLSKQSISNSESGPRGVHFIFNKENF
Sequence of NADPH oxidase 5 (Homo sapiens) (Q96PH1 whole entry, looked up): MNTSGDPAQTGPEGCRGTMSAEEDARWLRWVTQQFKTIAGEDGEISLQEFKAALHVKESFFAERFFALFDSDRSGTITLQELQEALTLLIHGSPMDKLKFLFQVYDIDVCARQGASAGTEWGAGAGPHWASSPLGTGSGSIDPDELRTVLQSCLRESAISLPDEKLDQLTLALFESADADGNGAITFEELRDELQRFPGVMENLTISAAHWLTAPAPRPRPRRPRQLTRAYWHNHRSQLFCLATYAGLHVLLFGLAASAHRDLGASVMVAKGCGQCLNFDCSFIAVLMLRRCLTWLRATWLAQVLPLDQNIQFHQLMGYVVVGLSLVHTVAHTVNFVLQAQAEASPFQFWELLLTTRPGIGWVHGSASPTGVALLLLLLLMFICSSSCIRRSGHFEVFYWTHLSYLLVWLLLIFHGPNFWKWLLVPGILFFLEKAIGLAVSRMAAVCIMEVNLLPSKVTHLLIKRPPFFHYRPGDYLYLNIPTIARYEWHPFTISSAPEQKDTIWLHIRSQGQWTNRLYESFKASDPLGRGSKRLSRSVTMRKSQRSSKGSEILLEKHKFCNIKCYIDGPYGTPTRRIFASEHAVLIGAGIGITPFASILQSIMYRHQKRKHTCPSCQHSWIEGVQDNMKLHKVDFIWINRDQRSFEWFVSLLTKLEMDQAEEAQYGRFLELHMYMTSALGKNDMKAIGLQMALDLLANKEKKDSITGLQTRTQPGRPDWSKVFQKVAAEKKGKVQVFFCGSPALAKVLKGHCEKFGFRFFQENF

As for `COC(=O)[C@@]1(Cc2ccc(OC)cc2)[C@H]2c3cc(C(=O)N4CCCC4)n(CCn4cc([N+](=O)[O-])nc4C)c3C[C@H]2CN1C(=O)c1ccccc1`, the z-score in assay [1] was -2.21 (inactive); in assay [3], 2.38 (inactive); in [4] it was 0.0212 (inactive); in [5], 0.217 (inactive); in [6], 0.543 (inactive); in assay [7] it was -0.108. Also, the z-score is 0.54 (inactive) in assay [8]; -1.39 (inactive) in [9]; -2.54 in [10]; -1.13 in assay [11]; 0.936 in assay [12]; 0.0032 in assay [13]. For the same molecule, the z-score in [14] is -0.0622; in assay [15], -2.16; in [16], 2.13; in assay [17] it was -1.03 (inactive); in assay [18], 0.564; in assay [19] it was -0.693. The z-score in assay [20] is -0.612 (inactive). Further, the composite z-score in assay [2] amounted to 2.16.

For `COc1ccc([Si](C)(C)[C@H]2[C@H](CCO)O[C@@]3(C(=O)N(Cc4cccc(N(C=O)c5ccccc5)c4)c4ccccc43)[C@@H]2C)cc1`, the z-score in assay [1] is 2.15 (inactive); in [3] it was 2.24 (inactive); in assay [4], 2.47 (inactive); in assay [5], 1.1 (inactive); in [6], 1.82 (inactive); in assay [7], 1.91. The z-score in assay [8] was -1.31 (inactive); in assay [9], 0.451 (inactive); in assay [10], 0.00518; in assay [11], -0.533; in assay [12] it was 0.441; in [13], -3.83. Further, the z-score in assay [14] was -1.18; in assay [15], -4.23; in assay [16], 1.01; in assay [17], 0.549 (inactive); in [18], -1.03; in assay [19] it was -1.85. In addition, the z-score in assay [20] was -2.2 (inactive). In assay [2], this molecule registered a composite z-score of -0.339.

Consider `CCCCC(O)C1C=CC2C(=O)N(c3ccccc3)C(=O)C2N1Nc1ccccc1` (stereo not given), for which the z-score was -0.274 (inactive) in assay [1]; 4.52 (inactive) in [3]; 0.786 (inactive) in assay [4]; -0.196 (inactive) in assay [5]; 1.17 (inactive) in [6]; -0.439 in assay [7]. In addition, the z-score is -1.17 (inactive) in assay [8]; -2.93 (inactive) in [9]; -2.06 in assay [10]; 0.645 in assay [11]; -1.91 in [12]; -0.371 in [13]. In addition, the z-score was 0.225 in assay [14]; -0.374 in assay [15]; -1.43 in assay [16]; 0.466 (inactive) in assay [17]; -0.241 in assay [18]; 0.0498 in assay [19]. Further, in [20], the z-score was 0.134 (inactive). The molecule further yielded a composite z-score in assay [2] of 0.139.

Take `[N-]=[N+]=Nc1ccccc1[C@@H]1OC(c2ccc(OCCCO)cc2)=N[C@]1(CCS(=O)(=O)c1ccccc1)C(=O)NCC(O)CO` (stereo not given in full): the z-score was 0.401 (inactive) in [1]; 28.9 (active) in assay [3]; 27.2 (active) in assay [4]; 1.08 (inactive) in [5]; 2.07 (inactive) in [6]; -0.158 in [7]. Further, the z-score is -3.11 (inactive) in assay [8]; -0.18 (inactive) in assay [9]; -1.16 in assay [10]; -0.149 in assay [11]; -0.375 in assay [12]; 0.578 in assay [13]. Moreover, the z-score was -0.662 in [14]; 0.274 in assay [15]; -0.148 in assay [16]; -0.199 (inactive) in assay [17]; -0.0226 in assay [18]; -0.763 in assay [19]. Moreover, in assay [20], the z-score was 0.575 (inactive). This molecule registered a composite z-score in [2] of 0.165.

Turning to `CCC(CC)C(O)C1C=CC2C(=O)N(c3ccccc3)C(=O)C2N1Nc1ccccc1F` (stereo not given), the z-score in [1] was -0.372 (inactive); in assay [3], 0.834 (inactive); in [4] it was 0.412 (inactive); in assay [5] it was 0.164 (inactive); in assay [6], 0.584 (inactive); in [7], -0.364. In addition, the z-score in assay [8] is 0.223 (inactive); in [9], -0.0786 (inactive); in assay [10] it was -0.39; in assay [11], 0.21; in [12] it was 0.561; in assay [13], 1.09. For the same molecule, the z-score was 1.38 in [14]; 0.523 in assay [15]; 0.387 in assay [16]; -0.147 (inactive) in [17]; -0.231 in assay [18]; -0.817 in assay [19]. Besides, the z-score in assay [20] is 0.0513 (inactive). Further, the composite z-score in [2] is 0.0315.

Consider `COCCCNC(=O)[C@@H]1c2ccccc2C(=O)N(Cc2ccc(OC(F)(F)F)cc2)[C@H]1c1ccc(CO)cc1`, for which the z-score in assay [1] is -0.771 (inactive); in [3] it was 1.93 (inactive); in assay [4] it was 0.566 (inactive); in assay [5] it was 0.913 (inactive); in assay [6], 0.303 (inactive); in assay [7], 0.0296. In addition, the z-score in [8] is -0.385 (inactive); in [9], 0.915 (inactive); in assay [10] it was 1.91; in [11] it was 0.927; in assay [12] it was -0.704; in assay [13], 0.198. Moreover, the z-score was -0.0583 in [14]; 0.317 in assay [15]; 1.75 in [16]; -0.436 (inactive) in assay [17]; -0.604 in assay [18]; -0.29 in [19]. Besides, in [20], the z-score is 0.469 (inactive). This molecule yielded a composite z-score in assay [2] of 0.0271.

As for `COC(=O)[C@@]1(Cc2ccc(F)cc2)[C@H]2c3cc(C(=O)N(C)C)n(C)c3C[C@H]2CN1C(=O)c1ccccc1`, the z-score in assay [1] was -1.18 (inactive); in [3] it was 0.404 (inactive); in assay [4] it was 0.149 (inactive); in assay [5] it was -0.898 (inactive); in assay [6], 0.545 (inactive); in [7] it was -0.8. In addition, the z-score is 0.323 (inactive) in assay [8]; -0.0748 (inactive) in assay [9]; -0.552 in assay [10]; 0.888 in assay [11]; -0.0909 in assay [12]; -0.408 in assay [13]. In addition, the z-score is -0.364 in [14]; -0.119 in assay [15]; 0.216 in assay [16]; -0.574 (inactive) in [17]; -0.325 in assay [18]; -0.481 in assay [19]. Besides, the z-score in [20] was -0.452 (inactive). This molecule also showed a composite z-score in assay [2] of 0.113.

With `C=CCNC(=O)[C@@H]1[C@H]2C(=O)O[C@H](c3ccccc3)[C@H](c3ccccc3)N2[C@H](c2ccc(OCCO)cc2)[C@@]12C(=O)Nc1ccc(C#CC3(O)CCCCCC3)cc12`, the z-score in [1] is 0.668 (inactive); in assay [3], 4.16 (inactive); in [4], 0.444 (inactive); in assay [5] it was 1.02 (inactive); in assay [6] it was -0.882 (inactive); in [7], 1.35. Also, the z-score was 0.385 (inactive) in assay [8]; -1.05 (inactive) in assay [9]; -1.63 in [10]; -0.134 in assay [11]; 1.84 in [12]; -1.39 in assay [13]. Moreover, the z-score in [14] was -1.29; in assay [15] it was -2.43; in assay [16], -1.16; in assay [17], -0.848 (inactive); in assay [18], -0.862; in [19], -0.962. Besides, the z-score in assay [20] is 0.355 (inactive). In addition, the composite z-score in assay [2] amounted to 0.239.
